# Measured values as given in the supplement of paper PMC6555819.
# Legend:
# Test in all cases: PBM binding z-score (relative to random genomic background probes); higher = stronger binding; sequences stand for … in GC…GCGATTGACAGCGTAGAATGAAGG
# [1] = test system: FXR:RXRa (NR concentration 270 nM, RXRa partner concentration 90 nM)
# Procedure, shortened: (§1)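 Custom Agilent 4×180K protein-binding microarrays carried double-stranded probes. Their 34-nt variable regions held direct-repeat seeds, single-nucleotide variants, half-site ablations and random human genomic background sequences. Arrays were incubated 1 h with ligand-free nuclear receptor dimers in PBS pH 7.4, 2% milk, 0.02% Triton X-100, 1 mM DTT, 0.2 mg/mL BSA and 0.4 mg/ml salmon testes DNA. Antibodies against each partner (one per run) detected binding, and scanned fluorescence was regression-normalized. Binding z-scores use random background probes as reference.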
# [2] = test system: LXRa:RXRa (NR concentration 270 nM, RXRa partner concentration 90 nM)
# Procedure, shortened: as §1
# [3] = test system: LXRa homodimer (NR concentration 270 nM)
# Procedure, shortened: as §1
# [4] = test system: LXRb:RXRa (NR concentration 270 nM, RXRa partner concentration 90 nM)
# Procedure, shortened: as §1
# [5] = test system: LXRb homodimer (NR concentration 270 nM)
# Procedure, shortened: as §1
# [6] = test system: PPARa:RXRa (NR concentration 270 nM, RXRa partner concentration 90 nM)
# Procedure, shortened: as §1
# [7] = test system: PPARg:RXRa (NR concentration 180 nM, RXRa partner concentration 90 nM)
# Procedure, shortened: as §1
# [8] = test system: PPARg:RXRa 270nM:90nM, anti-RXR (NR concentration 270 nM, RXRa partner concentration 90 nM)
# Procedure, shortened: as §1
# [9] = test system: PPARg:RXRa 30nM:10nM, anti-RXR (NR concentration 30 nM, RXRa partner concentration 10 nM)
# Procedure, shortened: as §1
# [10] = test system: PPARg:RXRa 90nM:30nM, anti-RXR (NR concentration 90 nM, RXRa partner concentration 30 nM)
# Procedure, shortened: as §1
# [11] = test system: PPARg:RXRa DBDmut IVT, anti-RXR (DBD mutation: RXRa K156A/R161A, NR concentration 270 nM, RXRa partner concentration 90 nM)
# Procedure, shortened: as §1
# [12] = test system: PPARg:RXRa IVT, anti-PPARg (NR concentration 270 nM, RXRa partner concentration 90 nM)
# Procedure, shortened: as §1
# [13] = test system: PPARg DBDmut:RXRa IVT, anti-PPARg (DBD mutation: PPARg1 K132A/R137A, NR concentration 270 nM, RXRa partner concentration 90 nM)
# Procedure, shortened: as §1
# [14] = test system: PPARg DBDmut IVT, anti-PPARg (DBD mutation: PPARg1 K132A/R137A, NR concentration 270 nM)
# Procedure, shortened: as §1
# [15] = test system: PPARg homodimer (NR concentration 180 nM)
# Procedure, shortened: as §1
# [16] = test system: PXR:RXRa (NR concentration 270 nM, RXRa partner concentration 90 nM)
# Procedure, shortened: as §1
# [17] = test system: PXR homodimer (NR concentration 270 nM)
# Procedure, shortened: as §1
# [18] = test system: RARa:RXR (NR concentration 270 nM, RXRa partner concentration 90 nM)
# Procedure, shortened: as §1
# [19] = test system: RARa homodimer (NR concentration 270 nM)
# Procedure, shortened: as §1
# [20] = test system: RARb:RXRa (NR concentration 270 nM, RXRa partner concentration 90 nM)
# Procedure, shortened: as §1
Sequence,PBM binding z-score [1],PBM binding z-score [2],PBM binding z-score [3],PBM binding z-score [4],PBM binding z-score [5],PBM binding z-score [6],PBM binding z-score [7],PBM binding z-score [8],PBM binding z-score [9],PBM binding z-score [10],PBM binding z-score [11],PBM binding z-score [12],PBM binding z-score [13],PBM binding z-score [14],PBM binding z-score [15],PBM binding z-score [16],PBM binding z-score [17],PBM binding z-score [18],PBM binding z-score [19],PBM binding z-score [20]
ATCGAAAGGTCGACGAGGTGCGTATACACCGTTT,4.16,2.96,-0.0247,2.54,0.0651,4.07,2.24,2.73,0.695,1.53,0.356,1.41,0.639,-0.109,1.06,3.37,-0.325,2.45,-0.212,3.79
ATCGAAAGGTCGACGAGCTGAGTATACACCGTTT,4.14,3.16,0.028,2.59,0.389,4.22,2.33,2.87,1.17,1.72,0.472,1.18,0.525,1.06,0.589,2.22,-0.245,2.78,0.204,3.72
CCTCGGAGGACAACAGGCGGTCAGAGCTGCCAGA,-0.211,-0.0211,0.394,-0.76,-1.15,-0.468,-0.327,-0.898,-0.775,-1.03,-0.178,-0.851,-1.43,-1.37,-0.158,-0.464,-0.435,-0.312,-0.034,1.61
ATCGAAATGTCGAAGGTGAGTATACCCACCCGAA,-0.36,-0.333,-0.285,-0.254,-0.151,0.29,0.913,0.538,0.133,0.522,-1.11,0.391,0.818,0.244,-0.161,-0.253,-0.511,0.116,-0.269,0.495
TTACCAAGGTGAGCTGAGTTCGTTGATCCAACTC,0.596,0.237,-0.394,-0.0256,-1.28,0.596,-0.321,0.146,-0.237,0.19,1.27,1.51,-0.265,-0.637,-0.679,5.28,2.22,0.594,-0.779,1.04
CAAACTAGGTCACGAACGGTCAAAGTCGAATGAC,5.85,7.42,4.34,5.78,1.18,5.62,9.57,8.01,5.99,7.93,8.77,9.13,8.12,6.44,4.03,3.71,0.663,4.05,2.03,4.7
CCGACTGGGGCAAGGTTACCGTAACGCACAGCCA,0.11,0.127,-0.449,0.456,-1.12,1.87,2.6,3.45,0.963,2.8,3.53,3.71,-0.69,-1,-0.362,0.043,-0.221,0.745,-0.534,1.69
TGGATGAGGTTAAAGATCAGGGAACGTGGCGTCG,3.69,2.74,0.085,2.45,1.54,4.13,3.75,4.84,3.49,4.98,0.289,1.92,1.51,0.255,1.99,2.71,1.07,3.96,0.62,2.37
AGAAAGAGGGCAATGAGTTGATAGCACGGGTGGC,0.593,0.892,0.104,0.387,0.472,1.55,1.23,0.938,0.0317,0.591,2.75,1.6,0.0853,0.306,0.658,1.84,4.38,0.758,0.0375,2.46
ACAGACATGTGAGTGAAGGTAACTCAGCTGGACG,-0.28,-0.449,-0.659,-0.669,-0.436,-0.3,0.817,-0.286,-0.111,0.163,-0.459,-0.467,-0.0972,-0.0853,-0.419,-0.554,-0.383,-0.531,-0.221,-0.157
ATATGTAGATTATCGGGTCATTCAGTTTGCGCAT,2.14,2.5,1.98,2.47,0.87,2.81,1.63,1.77,0.662,1.31,2.57,2.72,1.49,1.26,1.63,3.39,6.51,2.84,0.767,1.85
ACTAGTTGGTCAGCTGAGCTCACACACAATTCGG,-0.29,-0.363,-0.563,-0.541,-0.142,-0.497,0.575,-0.784,-0.476,-0.673,0.771,0.632,0.319,0.574,-0.1,-0.455,-0.49,-0.357,-0.333,0.363
CCTTACGGGTCCAGGTTATAGCACGGGTGGTACG,-0.118,-0.304,-0.277,-0.566,-1.29,-0.292,0.168,-0.847,-0.404,-0.604,-1.08,-0.342,-0.7,-1.74,-0.0235,-0.402,-0.186,-0.536,0.162,0.245
GTTTGTAGATCAAGGTTAAGAAAGACTAAGCTAA,0.943,1.64,0.556,0.954,0.547,1.84,1.93,2.88,1.48,2.65,1.8,1.93,1.34,0.524,1.43,0.822,1.11,1.21,2.12,1.24
